Screening results (PubChem)
AMPAR-TARP mod: modulators of AMPA receptor GluA2-stargazin complexes. O88602+P19491. HEK293 GluA2+stargazin, membrane potential dye (FDSS), glutamate EC50; hits were called plate by plate, in both directions. calls only at 30 µM. 40,000 tested, 3.5% active. AID 1259245;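 active = any of four per-well response measures lying three or more SD from its plate-wide compound average, in either direction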
GIRK2 act: GIRK2 channel activators by thallium flux | P48051 | HEK293 GIRK2/NPY4 cells, thallium flux fluorescence | activation (% efficacy), % for hits at 37.5 µM | 34,000 tested, under 10 active;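 active = primary screen hit, no activity in plain HEK293 cells, and in GIRK2-only cells above 5% efficacy rising with concentration; inactive = the rest, including fluorescent compounds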;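 also: efficacy is normalized control-subtracted fluorescence 15 s after thallium addition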
Target sequence (P48051 whole entry, looked up): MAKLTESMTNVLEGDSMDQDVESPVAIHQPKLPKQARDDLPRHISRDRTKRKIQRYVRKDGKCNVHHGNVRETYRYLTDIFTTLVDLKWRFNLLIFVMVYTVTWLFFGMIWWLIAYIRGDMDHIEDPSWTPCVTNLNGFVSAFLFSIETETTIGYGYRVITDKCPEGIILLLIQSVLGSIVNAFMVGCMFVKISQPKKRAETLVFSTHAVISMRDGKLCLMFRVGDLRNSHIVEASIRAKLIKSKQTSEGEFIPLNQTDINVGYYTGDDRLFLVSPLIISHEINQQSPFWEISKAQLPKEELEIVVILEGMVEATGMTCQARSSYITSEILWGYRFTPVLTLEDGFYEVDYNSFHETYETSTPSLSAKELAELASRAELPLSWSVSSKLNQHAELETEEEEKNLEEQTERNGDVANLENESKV
Calls only; n = inactive; x = not tested or not shown; + = active, no number. The entries come from a sample that favours hits as a whole.

SMILES	AMPAR-TARP mod	GIRK2 act
COc1ccc(S(=O)(=O)NCc2nnnn2-c2ccc(F)cc2)cc1	+	x
COc1cccc2cc(C(=O)CS(=O)(=O)c3ccccc3)c(=O)oc12	+	x
COc1cc(COCC2CCN(C(=O)CC(c3ccccc3)c3ccccc3)CC2)cc(OC)c1	n	n
CC(O)CN(CC(C)O)CC(O)COC12CC3CC(CC(C3)C1)C2 (centres undefined)	x	n
O=S(=O)(NCC(O)(c1ccco1)C1CC1)c1ccc2c(c1)OCCO2 (centres undefined)	n	n
Cc1ccnc(OCC(=O)Nc2ccc(OC(F)(F)F)cc2)n1	n	n
CC1(C)C2CCC(C(=O)O)(C2)C1O (centres undefined)	n	x
Cc1cc(NC(=O)CSc2nc(=O)n(N3CCN(C)CC3)c3c2CCC3)no1	+	n
Cc1cccc(Nc2ccc(N3CCN(S(=O)(=O)N(C)C)CC3)nn2)n1	+	n
COc1ccc(S(=O)(=O)N2CCCc3cc(NC(C)=O)ccc32)cc1	n	x
CCc1ccccc1NC(=O)Cn1nc(SC)c(S(=O)(=O)c2ccc(F)cc2)c1N	n	x
O=C(COc1ccccc1C1CC(c2ccccc2)=NN1C(=O)c1ccccc1)N1CCOCC1 (centres undefined)	+	x
O=S(=O)(Nc1ccc(Br)cc1)N1CCOCC1	n	x
CSc1ncccc1C(=O)Nc1ccc(CC(=O)N2CCOCC2)cc1	n	n
Cc1cc(C)n(CCN2CCN(S(=O)(=O)c3cccs3)CC2)n1	n	n
CCOc1ccc2nc(N(CCN3CCOCC3)C(=O)c3ccc(S(C)(=O)=O)cc3)sc2c1	+	x
Cc1ccc(OCCCCn2c(CNC(=O)c3ccco3)nc3ccccc32)cc1C	x	n
CCCC(=O)NCCOc1ccc2nnc(-c3ccc(OC)c(OC)c3)n2n1	+	n
CCOc1ccc2ccccc2c1C(=O)NCC1COC2(CCCCC2)O1 (centres undefined)	+	n
O=C(CSc1nc(=O)n(CCCO)c2c1CCC2)N1CCc2ccccc21	+	n
Cc1noc(C)c1S(=O)(=O)Nc1ccc2c(c1)CN(S(=O)(=O)c1ccccc1)CC2	n	n
Cc1nnc2ccc(N3CCN(S(=O)(=O)c4ccc(Cl)c(Cl)c4)CC3)nn12	n	n
Cc1ccc([N+](=O)[O-])cc1NC(=O)C(=O)NCCCN1CCCC1=O	n	x
COc1cc(S(=O)(=O)Nc2cccc3cn[nH]c23)c(OC)cc1Cl	n	x
O=C(/C=C/c1cccs1)NCC1CCN(Cc2ccsc2)CC1	+	n
SMILES	AMPAR-TARP mod	GIRK2 act
COc1ccc(C(=O)Nc2nnc(-c3ccccc3OC)o2)cc1	n	x
Cc1nn(-c2ccccc2)c2sc(C(=O)NC(=S)NCc3cccnc3)cc12	n	n
COc1ccc(S(=O)(=O)N2CCN(c3ccc(Nc4cccnc4)nn3)CC2)cc1	+	n
CCS(=O)(=O)c1cccc(C(=O)N(CCN2CCOCC2)c2nc3c(C)c(C)ccc3s2)c1	+	x
COc1ccc(-c2ccc(=O)n(CCNS(=O)(=O)c3cccc(C(F)(F)F)c3)n2)cc1	n	x
Cc1c(C)n2c3c(=O)n(C)c(=O)n(C)c3nc2n1CC(O)CO (centres undefined)	+	n
CCSc1nn(CC(=O)Nc2ccc(F)cc2)c(N)c1S(=O)(=O)c1ccc(C)cc1	n	x
O=C(CSc1ccc(-c2ccc3ccccc3c2)nn1)NCc1ccc2c(c1)OCO2	n	n
CC(C)S(=O)(=O)c1ccc(C(=O)Nc2nc3cc4c(cc3s2)OCCO4)cc1	n	n
COc1ccc(CNC(=O)/C(C#N)=C/N2CCN(Cc3ccc4c(c3)OCO4)CC2)cc1	+	n
Cc1nc(C)c(C(=O)N2CCN(c3nc4c(C)c(C)ccc4s3)CC2)s1	n	n
COc1cc(C(=O)Nc2cc3c4c(c2)CCC(=O)N4CCC3)cc(OC)c1OC	n	n
CCS(=O)(=O)N1CCCc2cc(NC(=O)Nc3ccc(OC)cc3)ccc21	n	n
O=C(Nc1nc2ccc(Cl)cc2s1)c1cc(=O)c(OCc2ccc(F)cc2)co1	n	n
O=C(Nc1ccc(N2CCCCC2=O)cc1)c1ccco1	n	n
COc1cc(CN2CCC(COCc3ccccc3)CC2)cc(OC)c1	+	n
CN1CCN(c2nc3c(c(=O)[nH]c(=O)n3C)n2CC(=O)c2ccc([N+](=O)[O-])cc2)CC1	+	x
O=C(c1nc2ccccc2s1)N1CCC(c2ccsc2)CC1	n	n
COc1ccc2nc(N(CCN3CCOCC3)C(=O)c3ccc(Br)s3)sc2c1	+	x
COc1ccc(S(=O)(=O)Nc2cc(C)nn2C2CCS(=O)(=O)C2)cc1OC (centres undefined)	n	n
O=C1CSC(=O)N1c1ccc(F)cc1	n	x
CCn1c(-n2nc(C)cc2C)nc2c1c(=O)n(CCOC)c(=O)n2C	n	x
CN(C)C(CNC(=O)NC(c1ccccc1)c1ccccc1)c1ccccc1 (centres undefined)	n	n
O=C1CC(c2nc3ccccc3n2Cc2ccccc2)CN1Cc1ccccc1 (centres undefined)	+	x
COc1ccc(/C=C2\Oc3c(cc4c(c3C)OCN(Cc3ccco3)C4)C2=O)cc1OC	+	n
SMILES	AMPAR-TARP mod	GIRK2 act
Cc1cc(C)c(S(=O)(=O)NCC2CCN(C3CCCC3)CC2)cc1C	n	n
O=C(Nc1nnc(Cc2cccs2)o1)c1ccco1	n	n
COc1ccc(S(=O)(=O)N2CCCCC2CC(=O)NCc2ccccc2OC)cc1 (centres undefined)	n	x
CN(C)c1ccc(C(=O)Nc2nnc(-c3cccs3)o2)cc1	+	x
CC1CCc2cc(F)ccc2N1C(=O)c1csc(-c2cnccn2)n1 (centres undefined)	n	n
COc1ccc(OC)c(S(=O)(=O)Nc2ccc3c(c2)N(S(C)(=O)=O)CCC3)c1	n	x
COc1ccccc1-c1nnc(NC(=O)c2ccc(C(C)=O)cc2)o1	n	x
CSc1nn(CC(=O)Nc2ccc3c(c2)OCO3)c(N)c1S(C)(=O)=O	n	n
O=C(CC1C(=O)N(c2ccccc2)C(=S)N1Cc1ccco1)Nc1ccccc1 (centres undefined)	n	x
O=C(COc1ccccc1C1CC(c2cccs2)=NN1C(=O)c1ccccc1)N1CCCC1 (centres undefined)	n	x
COc1cc2ccccc2cc1C(=O)Nc1nnc(-c2cc(C)n(C)n2)o1	n	n
COC(=O)N1CCC(CNC(=O)/C=C/c2cccs2)CC1	n	n
CCSc1ccccc1C(=O)NCC(O)Cc1ccccc1 (centres undefined)	+	n
CCC(CC)C(=O)NCCNc1ccc(Nc2cccc(C)n2)nn1	+	n
CCCC(=O)Nc1ccc(S(=O)(=O)N2CCN(c3ccc4nncn4n3)CC2)cc1	+	n
CCOc1ccc(-c2ccc(=O)n(CCCC(=O)Nc3ccc(C(C)C)cc3)n2)cc1	x	n
O=C(CCn1nc(-c2ccc(Cl)cc2)c2ccccc2c1=O)NC1CCCCC1	+	x
CCC(C)Nc1oc(-c2ccc(S(=O)(=O)N3CCC(C)CC3)cc2)nc1C#N (centres undefined)	n	n
CCCN(CCC)C(=O)Cn1c(C2CC(=O)N(Cc3ccc(F)cc3)C2)nc2ccccc21 (centres undefined)	n	n
CN(c1ccsc1C(=O)Nc1ccc(F)c(F)c1)S(=O)(=O)c1ccccc1	n	n
